Sampled rows, rich in hits. Any-hit rate of the full collection: about 2.2%.
VACV Venus inh = qHTS for Stage-Specific Inhibitors of Vaccinia Orthopoxvirus: Venus Reporter Primary qHTS. 0.46% of 330,000 active. Vaccinia virus Venus reporter expression, fluorescence. Potency, µM (titrated, usually from 36.5 µM), inactives show at the top dose activity change, negative = inhibition, actives largely listed as inhibitors. AID 720580, 2013; calls by dose curve; tested in A549 cells; further: nearly all actives have a fitted effect of over 30% in size
FMDV inh = High Throughput Screening for Foot and Mouth Disease Virus Antivirals; FMDV antiviral cell-based qHTS; Potency, µM (doses to about 57.9 µM), for the others: at the top dose activity change, negative = inhibition, usual class: inhibitors; 1.2% of 410,000 active; AID 1159524, 2015; calls by dose curve; tested in HEK293T cells; further: read-out not given here; nearly all actives have a fitted effect of over 45% in size
VACV mCherry inh = qHTS for Stage-Specific Inhibitors of Vaccinia Orthopoxvirus: mCherry Reporter Primary qHTS; Vaccinia virus mCherry reporter infection, fluorescence; 0.63% of 310,000 active; Potency, µM (highest dose often 36.5 µM), for the others: at the highest dose activity change, negative = inhibition, actives largely listed as inhibitors; calls by dose curve; tested in A549 cells; further: nearly all actives have a fitted effect of over 35% in size
Giardia FBPA inh = qHTS Assay for Inhibitors of Fructose-1,6-bisphosphate Aldolase from Giardia Lamblia; purified Giardia FBPA; 0.71% of 290,000 active; Potency, µM (titrated, usually from 59.6 µM), inactives show at the highest dose activity, negative = inhibition, usual class: inhibitors; A8B2U2; AID 2451, 2010; active means well fitted inhibition curve with a large enough effect; inconclusive means small, poorly fitted or top-dose-only effect, or effect the other way; further: nearly all actives have a fitted effect of over 55% in size
Target sequence (A8B2U2 whole entry, looked up): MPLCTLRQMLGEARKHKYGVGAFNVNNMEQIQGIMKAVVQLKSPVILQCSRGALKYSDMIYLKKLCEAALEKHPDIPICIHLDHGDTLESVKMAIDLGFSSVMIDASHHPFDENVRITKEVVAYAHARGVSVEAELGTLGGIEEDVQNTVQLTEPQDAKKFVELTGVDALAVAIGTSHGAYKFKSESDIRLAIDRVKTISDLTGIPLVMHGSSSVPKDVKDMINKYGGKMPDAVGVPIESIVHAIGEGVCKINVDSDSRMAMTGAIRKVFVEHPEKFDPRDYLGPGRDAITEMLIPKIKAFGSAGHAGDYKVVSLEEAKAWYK
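40 nM FBPA preincubated 10 min at RT with compound (up to 57.5 uM final), then substrate plus GAPDH/TPI/NAD/arsenate coupling and diaphorase/resazurin added. Fluorescence read after 20 min at RT, 525/598 nm.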
An asterisk follows results filed as active; i = inactive; ? = inconclusive; · = not tested or not shown; [ ] = another dose, or the depositor's remark. On the % scale 0 is the no-effect control and ±100 the full control effect; potency means the concentration at half of the fitted maximal effect.

SMILES	VACV Venus inh	FMDV inh	VACV mCherry inh	Giardia FBPA inh
COC(=O)C1=CN(c2ccc(OC)cc2)C(N)=C(C#N)C1c1cccc2ccccc12 (configuration not stated)	-15.4%	25.4%	?	·
CCCn1c(=S)[nH]c2cc(C(=O)N3CCCC(C(=O)OCC)C3)ccc2c1=O (configuration not stated)	·	17.8µM*	·	-22.3%
CCCCCCCCCCOC(=O)Cn1c(COc2cccc(C)c2)[n+](C)c2ccccc21	?	20µM*	-4.1%	-15.9%
O=S(=O)(c1ccc(-c2csc(=Nc3ccc(F)cc3)n2CCCCCCO)cc1)N1CCCC1	-28.2%	25.1µM*	?	·
Cc1ccc(C(=O)NCCc2nnc3n2CCN(Cc2cc(C)cc(C)c2)CC3)cc1	-10.0%	-12.4%	-14.1%	·
Oc1ccc(Nc2nc(N3CCCC3)c3ccccc3n2)cc1	8.91µM*	-28.0%	?	-8.5%
O=C(O)c1c2c(nc3ccccc13)CCCC2	-11.2%	·	17.4%	·
COc1ccccc1CNc1nc(NCc2cccc(OC)c2OC)c2sccc2n1	-13.1%	39.8µM*	-10.0%	·
COc1ccccc1-c1c(C)nn2c(N3CCCCCC3)cc(C)nc12	?	28.2µM*	?	1.4%
CC(O)C(NS(=O)(=O)c1ccc(Cl)cc1)C(=O)OCC(=O)c1c[nH]c2ccccc12 (configuration not stated)	-21.8%	15.8µM*	-9.6%	-3.3%
O=[N+]([O-])c1cc(/C=N/Nc2nc3ccccc3[nH]2)c(O)cc1O	?	6.1%	2.82µM*	?
CCn1c(CN2CCC(C)CC2)nc2cc(NC(=O)COc3ccc(Cl)c(C)c3)ccc21	?	17.8µM*	-24.4%	·
O=C(Nc1cccc(-c2csc(Nc3ccccc3)n2)c1)c1ccccc1	?	4.5%	5.01µM*	-12.1%
COc1ccc(-c2nc(C#N)c(NCc3cccnc3)o2)cc1OC	·	22.1%	·	4.6%
Cc1ccc(CNc2nc(CN3CCCCC3c3cccnc3)nc3ccccc23)o1 (configuration not stated)	-15.9%	-15.2%	-0.2%	·
COc1cccc(Nc2sc(C(=O)c3ccc(Cl)cc3)c(N)c2C(=O)NCCc2ccc(OC)c(OC)c2)c1	-11.0%	-16.3%	-19.9%	·
Cc1ccc2c(c1)CN(CCC(=O)NCc1cc(C)n(C)n1)CC(C)O2 (configuration not stated)	-11.1%	-5.8%	-17.3%	·
Cc1cc(Nc2cccc(C(F)(F)F)c2)n2nc(C)nc2n1	10µM*	0.0%	·	4.6%
CC(=O)N1c2ccc(S(=O)(=O)NCC3CCC(C(=O)NC(C)(C)C)CC3)cc2CC1C (configuration not stated)	-5.3%	-3.4%	-1.5%	·
COc1ccc(C2=CC(=O)C=CC2=O)cc1	·	·	·	15.8µM*
COC(=O)NC(CCc1ccccc1)C(C(=O)OC)C(=O)OC (configuration not stated)	·	·	·	0.0%
O=C1CC(CC(=O)N2CC3CCCC2C3)(c2cccc(F)c2)C(=O)N1Cc1cccnc1 (configuration not stated)	-1.4%	13.5%	-8.8%	·
FC(F)(F)c1ccccc1-n1c(-c2ccco2)n[nH]c1=S	-13.5%	14.1µM*	-2.8%	?
CS(=O)(=O)Nc1cc(C(=O)N2CCNC(=O)C2)c2c(c1)ncn2CCc1ccccc1	0.0%	-2.0%	i	·
CCN1C(=O)S/C(=C/c2ccc(Sc3nc4ccccc4[nH]3)o2)C1=O	-23.1%	15.8µM*	-28.7%	-10.1%
SMILES	VACV Venus inh	FMDV inh	VACV mCherry inh	Giardia FBPA inh
C=CCNc1nc(N)c(C(=C(C#N)C#N)c2ccc(Br)cc2)s1	?	5.62µM*	-24.2%	-2.1%
CCN1C/C(=C/c2ccc(N3CCOCC3)cc2)C(=O)/C(=C/c2ccc(N3CCOCC3)cc2)C1	55.5%	28.2µM*	11.2µM*	-16.1%
COc1cccc(CNC(=O)c2c(OC)cc(=O)n3c2CCN(C(=O)c2ccc(C)s2)CC3)c1	-5.4%	-7.4%	i	·
NCCC[C@H](N)CC(=O)N[C@H]1CNC(=O)[C@H]([C@H]2C[C@H](O)N=C(N)N2)NC(=O)C(=CNC(N)=O)NC(=O)[C@H](CO)NC(=O)[C@H](CO)NC1=O	·	-13.5%[16.9 µM]	·	·
COc1ccc(-c2nn(-c3ccccc3)cc2/C=C2/SC(=S)N(CCC(=O)O)C2=O)c(C)c1	-13.7%	31.6µM*	i	4.1%
Cc1ccc(CN2CCCn3nc(C(=O)NCc4ccc(N(C)C)cc4)cc3C2=O)cc1	-22.1%	-11.8%	-9.8%	·
CC[C@H](NC(=O)[C@H](CCC(=O)O)NC(=O)[C@H](CCC(=O)O)NC(=O)[C@H](CC(=O)O[S+](=O)([O-])c1cccc2c(NCCN)cccc12)NC(=O)[C@H](CCC(=O)O)NC(=O)[C@H](CC(=O)O)NC(C)=O)C(=O)ON[C@@H](C)C(=O)N[C@@H](CO)C(=O)N[C@@H](CCCCNC(=O)c1ccc(N=Nc2ccc(N(C)C)cc2)cc1)C(N)=O	·	·	·	-4.9%
CCOC(=O)Cn1c(COc2ccccc2OC)[n+](C)c2ccccc21	·	-9.6%	·	·
C#CCN(C[C@@H]1[C@@H](OC(=O)NCCCCCC)[C@@H](OC(=O)NCCCCCC)Cn2c(=O)ccc(=O)n21)S(=O)(=O)c1ccc(C)cc1	5.62µM*	12.6µM*	?	·
COC(=O)c1cccc(NS(=O)(=O)c2cccs2)c1C	·	19.8%	·	0.9%
O=C(NCc1nnc(SCc2ccccc2)n1-c1ccc(F)cc1)C12CC3CC(CC(C3)C1)C2	?	25.1µM*	-4.8%	1.2%
O=C(NCc1cccnc1)/C(=C\c1ccc(-c2ccc(Cl)c(Cl)c2)o1)S(=O)(=O)c1ccccc1	11.2µM*	?	?	-2.7%
O=C(O)c1cccc(COc2ccccc2Cl)c1	·	1.41µM*	·	?
Cc1cc(C)c(CN2CCC3(CCC(CNC(=O)c4ccn(C)n4)O3)CC2)cc1C (configuration not stated)	-0.3%	-13.4%	i	·
COc1ccc(C[C@H]2NC[C@H](O)[C@H]2OC(C)=O)cc1	0.891µM*	?	0.447µM*	·
CC1(C)OCC(CSC2=C(SCC3COC(C)(C)O3)C(=O)c3ncccc3C2=O)O1 (configuration not stated)	·	·	·	1.77µM*
COc1ccc2cc(CN(Cc3ccco3)C(c3nnnn3C3CCCCC3)C(C)C)c(=O)[nH]c2c1 (configuration not stated)	-16.5%	15.8µM*	·	-0.7%
CCc1ccccc1Nc1nn2c(=O)c3ccc(C(=O)Nc4ccc(OC)cc4)cc3nc2s1	-18.0%	-29.2%	-23.7%	·
Cc1nc([N+](=O)[O-])cn1CC(=O)c1ccc2c(c1)OCCCO2	-7.8%	·	-7.0%	·
COc1cc2cc(CN(Cc3nnnn3Cc3ccco3)C3CCCCC3)c(=O)[nH]c2cc1OC	-16.9%	-24.1%	·	10µM*
CCN(CC)CC1CN(N=Cc2ccc([N+](=O)[O-])o2)C(=O)O1 (configuration not stated)	15.8µM*	53.0%	?	·
CCOC(=O)NCCOc1ccc(Oc2ccccc2)cc1	·	·	·	-5.8%
CCC1CC=CC2C1C(=O)N(Cc1ccccc1)C2c1ccc(OC)c(Cl)c1 (configuration not stated)	·	·	·	-1.0%

Assay outcomes: PubChem BioAssay, National Center for Advancing Translational Sciences (NCATS)
